Measurements reported in PubChem BioAssay (NCATS).
Results filed as inconclusive are left out. Activity calls are given as the source filed them. Unless noted, calls follow the shape of the dose curve; as a rule, active = well fitted curve in the direction sought with a large enough effect; inconclusive = small, poorly fitted or top-dose-only effect, or another doubt; inactive = no such curve, though single readings can be large; an effect the other way counts as inactive or inconclusive.

Experiments:
[1] = Cell Viability - BJ (AID 421; calls by dose curve;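 also: potency is read from the fitted curve at half-maximal effect; cells exposed to compound for 40 hours at 37 °C before readout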); details: BJ fibroblast viability, qHTS
Summary of the method: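 Normal human BJ foreskin fibroblasts, 1500/well in complete medium, treated 40 hr at 37 °C. Cellular ATP by CellTiter-Glo luminescence; normalized to DMSO and 100 uM tamoxifen, AC50 from Hill fit.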

[2] = Cell Viability - Jurkat (AID 426;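 active = dose-dependent loss of cell ATP signal giving a full or clear fitted curve, ranked by lower potency value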; also: potency is read from the fitted curve at half-maximal effect); details: qHTS
Summary of the method: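 Cells of the human T-cell leukemia line Jurkat (E6-1) are seeded at 5000 per well, treated with compound across a concentration range for 40 hours at 37 °C, then lysed with CellTiter-Glo; luminescence reports ATP.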

[3] = Cell Viability - Hek293 (AID 427;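 active = compounds whose dose-response curve shows a full or clear partial loss of cell viability, called from curve shape rather than a numeric limit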;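 also: potency is read from the fitted curve at half-maximal effect; cells exposed to compound for 40 hours at 37 °C before reading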); details: qHTS
Summary of the method: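 HEK293 cells in complete medium were exposed to compound for 40 hr at 37 °C, then cellular ATP was read by CellTiter-Glo luminescence. Data were normalized to DMSO (basal) and 100 uM tamoxifen (100% inhibition), and AC50 came from Hill fits.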

[4] = Cell Viability - HepG2 (AID 433; calls by dose curve;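 also: potency is read from the fitted curve at half-maximal effect; potency for ATP loss meaning cytotoxicity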); details: qHTS
Summary of the method: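 Read-out is luciferase-based quantitation of cellular ATP as a measure of viable HepG2 cells after 40 h treatment at 37 °C. Signal decrease is scaled between DMSO-only and 100 uM tamoxifen controls, with AC50 fitted by the Hill equation.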

[5] = Cell Viability - MRC5 (AID 434; calls by dose curve;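 also: potency is read from the fitted curve at half-maximal effect; potency reflects cytotoxicity seen as loss of intracellular ATP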); details: MRC5 lung fibroblast viability, qHTS
Summary of the method: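 AC50 values come from Hill-equation fits of intracellular ATP loss, measured by CellTiter-Glo luminescence. Normal lung fibroblasts (MRC5) had 40 hr compound treatment at 37 C, normalized between DMSO and 100 uM tamoxifen.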

[6] = Cell Viability - SK-N-SH (AID 435; calls by dose curve;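 also: potency is read from the fitted curve at half-maximal effect; compound exposure lasted 40 h at 37 °C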); details: SK-N-SH neuroblastoma cell viability qHTS
Summary of the method: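 Luminescent ATP signal served as the viability read-out after 40 hours of compound treatment of human neuroblastoma SK-N-SH cells. Concentration-response data, scaled between DMSO and 100 uM tamoxifen, gave AC50 values by standard Hill modeling.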

[7] = biological target: Mitogen-activated protein kinase 10 (Mus musculus) (UniProt Q61831); assay: JNK3 AlphaScreen Assay (AID 530; active = well fitted curve in either direction with a large enough effect, not every such curve was filed as active;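 also: kinase came from lysate of stimulated human HepG2 cells; signal reports phosphorylation of biotinylated GST-cJun 1-79 at Ser73 with 10 µM ATP; series mostly up to about 57 µM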)
Summary of the method: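 qHTS titrations with 15 min compound pre-incubation before adding ATP (10 uM final). Read-out: AlphaScreen of Ser73-phosphorylated biotin-GST-cJun using HepG2 lysate JNK3 activated by IL-1β and TNFα.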

[8] = Cell Viability - N2a (AID 540); also: nearly all actives have a fitted effect of over 45% in size
Summary of the method: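 Cytotoxicity was scored as loss of cellular ATP in N2a cells, a mouse neuroblastoma line. Compounds are applied in a qHTS concentration series for 40 hr at 37 °C.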

[9] = Cell Viability - HUV-EC-C (AID 542); also: nearly all actives have a fitted effect of over 35% in size
Summary of the method: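 Cells were seeded at 1000 per well and incubated 5 hr at 37 °C before compound addition. After 40 hr at 37 °C, CellTiter-Glo reagent was added for 20 min and luminescence read. AC50 values came from Hill-equation modelling.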

[10] = Cell Viability - H-4-II-E (AID 543); also: nearly all actives have a fitted effect of over 35% in size
Summary of the method: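 Cells seeded at 1500 per well and rested 5 hr; compounds added; 40 hr incubation at 37 °C; CellTiter-Glo added, 20 min at room temperature; luminescence read. Hill-equation fits gave AC50.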

[11] = Cell Viability - SH-SY5Y (AID 544); also: nearly all actives have a fitted effect of over 55% in size
Summary of the method: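 Cells were plated at 1500 per well and allowed 5 hr at 37 °C. Compounds were added across a concentration range and incubated 40 hr at 37 °C. CellTiter-Glo was added for 20 min at room temperature before luminescence reading.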

[12] = Cell Viability - Renal Proximal Tubule (AID 545); also: nearly all actives have a fitted effect of over 40% in size
Summary of the method: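 Luminescent ATP signal (CellTiter-Glo) served as the viability read-out after 40 hr compound exposure of freshly isolated rat proximal tubule cells at 37 °C. Concentration-dependent ATP loss was fitted with the Hill equation to give AC50.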

[13] = Cell Viability - Mesenchymal (AID 546);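 also: cells exposed to compound for 40 hours before reading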
Summary of the method: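 CellTiter-Glo luminescence (intracellular ATP, 20 min room temperature) after 40 hr compound exposure at 37 °C of 1000 glomerulus-derived human kidney mesenchymal cells/well; AC50 values obtained by fitting qHTS concentration-response data to the Hill equation.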

[14] = Cellular Toxicity (caspase-3) HepG2 (AID 654);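 also: cells exposed to compound for 16 hours before reading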
Summary of the method: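 Caspase 3/7 activation in HepG2 is measured as rising luminescence after a 16 hr treatment at 37 °C. Values are scaled between DMSO basal and 100 uM tamoxifen, and AC50 is fitted with the Hill equation.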

[15] = Cellular Toxicity (caspase-3) Jurkat (AID 655);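 also: cells exposed to compound for 16 h at 37 °C before reading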
Summary of the method: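 5000 Jurkat cells/well; compound 16 hr, 37 °C; Caspase-Glo 3/7 added, 20 min RT; luminescence read. Norm: DMSO = 0%, tamoxifen 100 uM = 100%. AC50, Hill model.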

[16] = Cellular Toxicity (caspase-3) HUV-EC-C (AID 656)
Summary of the method: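 qHTS; HUV-EC-C, 1000 cells/well; 5 hr settle, 16 hr cmpd, 37°C; Caspase-Glo 3/7, 20 min RT; luminescence. Norm: DMSO = 0%, tamoxifen 100 uM = 100%. Hill-fit AC50.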

[17] = Cellular Toxicity (caspase-3) SHSY5Y (AID 657)
Summary of the method: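 qHTS, SH-SY5Y, 1500 cells/well, 5 h pre-incubation 37 °C; compound 16 h 37 °C; Caspase-Glo 3/7 1 h RT; luminescence. Norm.: DMSO = 0, 10 uM staurosporine = 100%. Hill fit → AC50.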

[18] = Cellular Toxicity (caspase-3) BJ (AID 658)
Summary of the method: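 Caspase-Glo 3/7 luminescence, read 1 hr after reagent at room temperature, in normal BJ fibroblasts exposed 16 hours at 37 °C. AC50 values from Hill-equation concentration-response, scaled between DMSO basal and 10 uM staurosporine as 100%.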

[19] = Cellular Toxicity (caspase-3) MRC-5 (AID 659)
Summary of the method: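 Luminescent Caspase-Glo 3/7 read-out (1 h, room temperature) after a 16 h, 37 °C compound exposure of MRC-5 lung fibroblasts at 1500 cells/well. Concentration-response AC50 from Hill equation; 0% DMSO, 100% 10 uM staurosporine.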

[20] = Cellular Toxicity (caspase-3) Mesangial (AID 660);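 also: combined caspase 3 and 7 activity read by Caspase-Glo luminescence; cells exposed to compound for 16 h before the caspase read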
Summary of the method: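 Seed cells derived from normal human renal glomeruli, incubate 5 h, add compounds across concentrations and incubate 16 h at 37 °C. Caspase 3/7 activation is then quantified by luciferase light, with AC50 derived by Hill modeling.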

[21] = Cellular Toxicity (caspase-3) SK-N-SH (AID 661)
Summary of the method: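 Cells were seeded and incubated 5 hr at 37 °C, dosed with compound over a concentration range for 16 hr, then given Caspase-Glo 3/7 reagent for 1 hr at room temperature before luminescence reading.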

[22] = Cellular Toxicity (caspase-3) H-4-II-E (AID 663);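 also: cells exposed to compound for 16 hr before readout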
Summary of the method: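 Caspase 3/7 activation measured by luminescent aminoluciferin substrate cleavage after 16 hr compound treatment of H-4-II-E cells in complete medium. Increase normalized between DMSO (basal) and 100 uM tamoxifen (100%); Hill-equation AC50 from concentration-response.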

[23] = Cellular Toxicity (caspase-3) Hek293 (AID 664);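 also: cells exposed to compound for 16 h at 37 °C before readout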
Summary of the method: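 qHTS, HEK293 (human embryonic kidney), 16 h cpd exposure in complete medium. Caspase-3/7 activation = luminescence increase; normalized to DMSO/100 uM tamoxifen; Hill-fit AC50.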

[24] = Cellular Toxicity (caspase-3) N2a (AID 665);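 also: compound exposure lasted 16 h at 37 °C before readout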
Summary of the method: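 Caspase-3/7 activation, measured as increased luminescence from aminoluciferin release, is quantified in mouse N2a cells exposed to compounds for 16 h. Values are normalized to DMSO and 10 uM staurosporine, with AC50 derived by Hill modelling.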

[25] = Cellular Toxicity (caspase-3) NIH 3T3 (AID 666)
Summary of the method: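 Cells were plated at 1000 per well and incubated 5 hr at 37°C, then compound was added for 16 hr. Caspase-Glo 3/7 reagent followed for 20 min at room temperature before luminescence was read.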

[26] = Cellular Toxicity (caspase-3) Renal Proximal Tubule (AID 667);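 also: cells exposed to compound for 16 hours at 37 °C before detection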
Summary of the method: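 AC50 derived by standard Hill fit of concentration-response data, normalized between DMSO basal and 10 uM staurosporine as 100% stimulation. Cells: primary rat kidney proximal tubule, 16 h treatment at 37 °C.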

[27] = biological target: Cytochrome P450 3A4 (Homo sapiens) (UniProt P08684); assay: qHTS Assay for Inhibitors and Substrates of Cytochrome P450 3A4 (AID 884); also: series mostly up to about 57 µM; nearly all actives have a fitted effect of over 50% in size
Cytochrome P450 3A4 (Homo sapiens), sequence (P08684 whole entry, looked up): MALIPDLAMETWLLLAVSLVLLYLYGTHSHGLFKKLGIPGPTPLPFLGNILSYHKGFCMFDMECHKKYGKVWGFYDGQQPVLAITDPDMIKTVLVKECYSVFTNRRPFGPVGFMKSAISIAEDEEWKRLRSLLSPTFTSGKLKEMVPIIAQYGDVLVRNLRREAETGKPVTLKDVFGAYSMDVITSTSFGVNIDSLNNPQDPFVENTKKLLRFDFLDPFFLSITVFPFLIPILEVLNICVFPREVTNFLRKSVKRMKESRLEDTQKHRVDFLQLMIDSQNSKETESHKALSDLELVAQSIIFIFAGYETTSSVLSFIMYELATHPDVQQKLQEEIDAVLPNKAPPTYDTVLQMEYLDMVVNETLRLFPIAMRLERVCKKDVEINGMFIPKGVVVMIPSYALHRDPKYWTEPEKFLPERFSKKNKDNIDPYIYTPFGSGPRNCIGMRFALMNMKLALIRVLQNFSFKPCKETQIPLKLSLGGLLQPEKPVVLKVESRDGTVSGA
Summary of the method: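 Luminescent readout of luciferin produced by CYP3A4 (20 nM) dealkylation of Luciferin-PPXE, 25 uM (its KM). NADPH-driven reaction ran 60 min at RT after 10 min compound preincubation; data scaled to 57 uM ketoconazole as 100% inhibition.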

[28] = Cell Viability - LYMP2-001 (AID 921);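 also: series mostly up to about 92 µM; cells exposed to compound for 24 h at 37 °C; nearly all actives have a fitted effect of over 70% in size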
Summary of the method: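 Steps: seed 2500 lymphoblastoid cells/well; 5 hr, 37 C; add compound; 24 hr, 37 C; CellTiter-Glo reagent, 30 min room temperature; read luminescence. Concentration-response modeled by Hill equation for AC50.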

[29] = MultiTox-Fluor Cytotoxicity Assay - LYMP1-001 - Dead Cells (AID 946)
Summary of the method: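 LYMP1-001 lymphoblastoid cells (2500/well) treated 16 h at 37 C. Dead-cell protease cleavage of bis-AAF-R110 read at Ex/Em 485/520. Normalized to DMSO and 15 uM tetraoctylammonium bromide; AC50 from Hill fits.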

[30] = MultiTox-Fluor Cytotoxicity Assay - LYMP1-001 - Live Cells (AID 947)
[31] = Cell Viability - LYMP1-002 - Assay at 16 hr (AID 948)
Summary of the method: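 Seed 2500 LYMP1-002 cells per well in complete medium and hold 5 hr at 37 C. Add compound across a concentration series and incubate 16 hr at 37 C. Add CellTiter-Glo, wait 30 min at room temperature, read luminescence.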

[32] = MultiTox-Fluor Cytotoxicity Assay - LYMP1-002 - Live Cells (AID 955)
Summary of the method: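 Cells were seeded at 2500 per well and incubated 5 hr. Compounds were then added for 16 hr at 37 C, followed by MultiTox-Fluor reagent for 60 min at room temperature and fluorescence reading of viable-cell protease signal.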

[33] = MultiTox-Fluor Cytotoxicity Assay - LYMP1-002 - Dead Cells (AID 960); also: nearly all actives have a fitted effect of over 60% in size
Summary of the method: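 Cells were plated, rested 5 hr, then treated with compound dilution series for 16 hr at 37 C. After adding substrate reagent and 60 min at room temperature, dead-cell protease fluorescence gave concentration-response curves fitted by the Hill equation.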

[34] = MultiTox-Fluor Cytotoxicity Assay - LYMP1-003 - Dead Cells (AID 961); also: nearly all actives have a fitted effect of over 70% in size
Summary of the method: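 LYMP1-003 human lymphoblastoid cells (2500/well) exposed to compound 16 h at 37 C in complete medium; dead-cell protease read with bis-AAF-R110 fluorescence (Ex/Em 485/520) after 60 min at room temperature. Normalized to DMSO and 15 uM tetraoctylammonium bromide; AC50 from Hill fit.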

[35] = MultiTox-Fluor Cytotoxicity Assay - LYMP1-003 - Live Cells (AID 962);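 also: cytotoxic hits lower the live-cell protease signal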
Summary of the method: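 Acute cytotoxicity is scored as a drop in live-cell protease activity in human lymphoblastoid LYMP1-003 cells after 16 hr compound exposure at 37 C. AC50 values come from Hill-equation modelling of concentration-response data.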

[36] = Cell Viability - LYMP1-003 - Assay at 24 hr (AID 963)
Summary of the method: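 Cytotoxicity is scored as a concentration-dependent fall in ATP-linked luciferase signal in human lymphoblastoid LYMP1-003 cells treated 24 hr at 37 C in complete culture medium.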

[37] = Cell Viability - LYMP1-003 - Assay at 40 hr (AID 964); also: series mostly up to about 92 µM; nearly all actives have a fitted effect of over 60% in size
Summary of the method: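 Luminescent ATP signal (CellTiter-Glo) served as the viability read-out after 40 hr compound treatment of human lymphoblastoid LYMP1-003 cells at 37 C. Decreases in ATP were fitted with the Hill equation to give AC50.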

[38] = Cell Viability - LYMP2-003 (AID 965);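 also: cells exposed to compounds for 24 h before reading; nearly all actives have a fitted effect of over 50% in size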
Summary of the method: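 Seed 2500 lymphoblastoid cells/well; incubate 5 hr, 37 C; add compounds; incubate 24 hr, 37 C; add CellTiter-Glo, 30 min RT; read luminescence. AC50 from Hill fit.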

Measured: Potency

C[C@@H]1[C@H](O)[C@@H](C)/C=C/C=C/C=C/C=C/C=C/C=C/C=C/[C@H](O[C@@H]2O[C@H](C)[C@@H](O)[C@H](N)[C@@H]2O)C[C@@H]2O[C@](O)(C[C@@H](O)C[C@@H](O)[C@H](O)CC[C@@H](O)C[C@@H](O)CC(=O)O[C@H]1C)C[C@H](O)[C@H]2C(=O)O
inactive: [1] > 92 µM | [2] > 92 µM | [3] > 92 µM | [4] > 92 µM | [5] > 92 µM | [6] > 92 µM | [7] | [8] | [9] | [10] | [11] | [12] | [13] | [14] | [15] | [16] | [17] | [18] | [19] | [20] | [21] | [22] | [23] | [24] | [25] | [26] | [27] | [28] | [29] | [30] | [31] | [32] | [33] | [34] | [35] | [36] | [37] | [38]
